The subject of the first experiment is T1, PCTK3.
T1 construct: gene CDK18
Particulars: concentration: 1 μM,replicates: in singlicate; n = 1.
Consider `Cl.Cl.NC[C@H](CC1CCCCC1)NC(=O)c1cc(Br)c(-c2ccnc3[nH]ccc23)s1` [GSK1581427], for which the “%Inh” value worked out at 0%.
Still for that read-out and setting: with `CN(C)CCOc1ccc(-c2cc(-c3c[nH]nc3-c3ccccn3)ccn2)cc1` [GW835314] the figure was 2%.
The same measure, in the same setting: with `CNC(=O)c1ccccc1Sc1ccc2c(/C=C/c3ccccn3)n[nH]c2c1` the figure was 8%.
Turning to `O=C(NCCNc1ccnc(NCc2ccc(F)cc2)n1)c1cc2ccccc2s1` [GSK1379944], the “%Inh” value worked out at 14%.
Still for that read-out and setting: with `Cc1cc2cn[nH]c2cc1-c1cccc2c(N)c(C(N)=O)nnc12` the figure was 26%; with `CC(C)N1C(=O)Cc2cc(Nc3ncc(C(F)(F)F)c(NCc4cccc(S(C)(=O)=O)c4)n3)ccc21`, 7%.
The same measure, in the same setting: under `Cl.Oc1cc(-c2nc(-c3ccccc3)[nH]c2-c2ccncc2)ccc1Cl` [SB-386023] stands 0%; under `CC(C)Nc1cc(-c2ccc3c(N)n[nH]c3c2)nc(N)n1` [GSK2221681], 10%.
The same measure, in the same setting: under `Cc1ccc(-n2nc(C(C)(C)C)cc2NC(=O)Nc2ccc(OCCN3CCOCC3)c3ccccc23)cc1` [GW839464] stands 2%; under `C[C@@H](Oc1cc(-c2cnn(C3CCNCC3)c2)cnc1N)c1c(Cl)ccc(F)c1Cl`, 6%; under `Cc1n[nH]c2ccc(-c3cc(OC[C@@H](N)Cc4ccccc4)cnc3-c3ccoc3)cc12.O=C(O)C(F)(F)F.O=C(O)C(F)(F)F` [GSK507358], 0%.
Regarding `CCN(CC)CCOc1ccc(Nc2ncc3cc(-c4c(Cl)cccc4Cl)c(=O)n(C)c3n2)cc1` [SB-601273], the “%Inh” value was determined as 0%.
The same measure, in the same setting: with `Cl.Cl.Nc1nc(-c2ccc3c(N)n[nH]c3c2)cc(N2CCCC(NC(=O)c3ccccc3)C2)n1` (stereo not shown) [GSK2286775] the figure was 11%.
For the molecule `Cc1cc(C(=O)Nc2ccc(Oc3ccc4nc(NC(=O)C5CC5)cn4n3)cc2)nn1-c1ccccc1`, the “%Inh” value amounted to 4%.
With `Nc1nc(Nc2ccccc2)cc(-c2ccc3c(N)n[nH]c3c2)n1` [GSK2225749], the “%Inh” value was found to be 0%.

The next experiment relates to PDGFRA. Particulars: concentration: 1 μM,replicates: in singlicate; n = 1.
As to `CCn1c(-c2nonc2N)nc2c(C#CC(C)(C)O)nc(OCCN)cc21.Cl.Cl` [GSK902056], the “%Inh” value came out at 0%.
Same read-out and setting: with `COc1ccc(C[C@@H](CN)NC(=O)c2cc(Br)c(-c3ccnc4[nH]ccc34)s2)cc1.Cl.Cl` [GSK1389063] the figure was 62%; with `Cc1ccc2c(-c3ccncc3)c(-c3ccc(F)cc3)nn2c1.Cl` [GW461484], 0%; with `Cl.Cl.NC[C@H](Cc1ccc(C(F)(F)F)cc1)NC(=O)c1cc(Br)c(-c2ccnc3[nH]ccc23)s1` [GSK1487252], 28%.
`O=C(NCCCN1CCOC1=O)c1cnc(NCc2cc(Cl)ccc2Cl)nc1NC1CCCC1`: the “%Inh” value was 0%.
On the same count and under the same terms, under `C=CC(=O)Nc1cc2c(Nc3ccc(F)c(Cl)c3)ncnc2cc1OCCCN1CCOCC1` [GW781483] stands 77%; under `NC(=O)c1cc(-c2ccccc2)cc2c(C3CCNCC3)c[nH]c12` [GSK301362], 0%.
Turning to `C[C@@H]1CCN(C(=O)CC#N)C[C@@H]1N(C)c1ncnc2[nH]ccc12`, the “%Inh” value was determined as 0%.
Still for that read-out and setting: under `Cc1occc1-c1nc(N)c(OC[C@@H](N)Cc2c[nH]c3ccccc23)cc1-c1cc2c(C)n[nH]c2cn1` [GSK1660450] stands 0%.
In the case of `C[C@H]1Oc2cc(cnc2N)-c2c(nn(C)c2C#N)CN(C)C(=O)c2ccc(F)cc21`, the “%Inh” value amounted to 0%.
The same measure, in the same setting: with `CN(C)CC(O)COc1ccc(Nc2nccc(-c3cnn4nc(N5CCOCC5)ccc34)n2)cc1` (stereo not shown) [GW767488] the figure was 56%; with `CCN(CC)CCCCNc1ncc2cc(-c3c(Cl)cccc3Cl)c(NC(=O)NC(C)(C)C)nc2n1`, 90.1%; with `Cl.Cl.NC[C@H](CC1CCCCC1)NC(=O)c1cc(Br)c(-c2ccnc3[nH]ccc23)s1` [GSK1581427], 22%.
Still for that read-out and setting: with `CN(C)CCOc1ccc(-c2cc(-c3c[nH]nc3-c3ccccn3)ccn2)cc1` [GW835314] the figure was 29%; with `CNC(=O)c1ccccc1Sc1ccc2c(/C=C/c3ccccn3)n[nH]c2c1`, 99.9%.
Still for that read-out and setting: with `O=C(NCCNc1ccnc(NCc2ccc(F)cc2)n1)c1cc2ccccc2s1` [GSK1379944] the figure was 0%; with `Cc1cc2cn[nH]c2cc1-c1cccc2c(N)c(C(N)=O)nnc12`, 34%.
Consider `CC(C)N1C(=O)Cc2cc(Nc3ncc(C(F)(F)F)c(NCc4cccc(S(C)(=O)=O)c4)n3)ccc21`, for which the “%Inh” value is 36%.
For the molecule `Cl.Oc1cc(-c2nc(-c3ccccc3)[nH]c2-c2ccncc2)ccc1Cl` [SB-386023], the “%Inh” value was determined as 0%.
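Note: KINOMEscan kinase panel screen.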
